Screening results deposited in PubChem by Sanford-Burnham Center for Chemical Genomics.
Only some compounds are listed: those with a hit (about 2.9% of all), similar ones and a draw of the others.
NadD inh: NadD (S. aureus) enzyme inhibition; purified NadD enzyme, colorimetric absorbance read-out; inhibition, % at 20 µM; AID 602399; hit rate 0.78% among 360,000; in the data active = inhibition above about 26%
TAG inh: triacylglycerol accumulation inhibition. H9c2 cells, Nile Red lipid (TAG) fluorescence; cells loaded with 200 µM oleic acid. inhibition, % at 12.5 µM. hit rate 0.66% among 230,000;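 active = pattern-corrected inhibition of lipid staining of at least 50% with the nuclear-stain viability signal not falling by more than 50%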;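 note: 0% = DMSO wells and 100% = triacsin C control wells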
Cardio protect: protects H9c2 cardiomyocytes from peroxide injury; H2O2 injury protection, ATPLite, 2 h; protection from H2O2 cell death, % at 20 µM; hit rate 0.63% among 360,000; AID 588492;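 active = compounds giving at least 50% protection of heart cells from peroxide-induced death in the single-dose screen, raw or plate-pattern-corrected value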;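 note: 0% = DMSO wells with peroxide and 100% = DMSO wells without peroxide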
A3A deaminase: blocks human APOBEC3A ssDNA deamination; P31941; recombinant A3A, FAM/TAMRA ssDNA deamination fluorescence; inhibition, % at 20 µM; hit rate 0.41% among 330,000; AID 493011;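 active = at least 40% inhibition at 20 µM here, with at most 30% in a related deaminase screen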;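 note: plate controls were A3A with DMSO for no effect and wells lacking A3A enzyme for full effect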
Target sequence (P31941 whole entry, looked up): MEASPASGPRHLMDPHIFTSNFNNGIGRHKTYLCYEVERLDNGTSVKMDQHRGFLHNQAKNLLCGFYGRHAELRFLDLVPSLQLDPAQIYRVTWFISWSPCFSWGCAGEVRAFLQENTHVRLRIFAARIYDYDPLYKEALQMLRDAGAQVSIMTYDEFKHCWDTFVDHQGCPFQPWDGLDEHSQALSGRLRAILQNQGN
APOBEC3G inh: APOBEC3G (human) deaminase inhibition. Q9HC16. recombinant A3G, ssDNA deamination FAM/TAMRA fluorescence. inhibition, % at 20 µM. hit rate 0.28% among 330,000;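 active = inhibition of at least 40% at 20 µM, with no more than 30% in the related APOBEC3A deaminase screen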;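 note: plate controls were DMSO wells with A3G for no effect and wells lacking A3G enzyme for full effect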
Target sequence (Q9HC16 whole entry, looked up): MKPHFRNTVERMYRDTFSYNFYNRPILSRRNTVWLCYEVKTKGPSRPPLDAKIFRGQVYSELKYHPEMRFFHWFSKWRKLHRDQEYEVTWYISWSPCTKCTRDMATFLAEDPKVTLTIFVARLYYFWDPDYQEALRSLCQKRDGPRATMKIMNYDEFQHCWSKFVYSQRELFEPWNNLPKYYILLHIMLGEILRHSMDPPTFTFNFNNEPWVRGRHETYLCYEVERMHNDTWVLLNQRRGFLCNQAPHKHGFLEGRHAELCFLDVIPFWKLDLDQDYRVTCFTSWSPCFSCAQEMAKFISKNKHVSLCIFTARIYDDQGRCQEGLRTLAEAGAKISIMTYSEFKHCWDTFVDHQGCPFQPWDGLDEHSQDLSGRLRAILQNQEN
PfGluPho inh: PfG6PD (Plasmodium falciparum) enzyme inhibition; PfGluPho enzyme, NADPH resazurin-diaphorase fluorescence; inhibition, % at 20 µM; hit rate 0.78% among 350,000;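 active = inhibition reaching at least a set limit at 20 µM in the primary screen, cut at about 59% in these data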;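 note: 0% = DMSO wells with substrate and 100% = DMSO wells lacking glucose-6-phosphate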
APOBEC3G confirm: confirmation of human APOBEC3G DNA deaminase inhibitors | shares compounds with APOBEC3G inh | recombinant A3G ssDNA deaminase, UDG/FAM-TAMRA fluorescence | inhibition, % at 20 µM | hit rate 72% among 890 | AID 493152;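 active = inhibition reaching a set limit in any replicate at 20 µM, the limit being 80% of the first screen's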
UDG ctr A3G: E. coli UDG inhibition in APOBEC3G counter-screen; shares compounds with APOBEC3G inh; UDG counterscreen, FAM/TAMRA oligo fluorescence; inhibition, % at 20 µM; 710 tested, under 10 active;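 active = compounds giving 40% or more inhibition at 20 µM in any one of the three replicates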;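 note: plate controls were DMSO wells with UDG and oligo for no effect and DMSO wells lacking both for full effect; inhibitors lower the FAM signal released by uracil excision and alkaline cleavage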
* = called active by the depositor; nt = no result given; + = active, no number.

SMILES	NadD inh	TAG inh	Cardio protect	A3A deaminase	APOBEC3G inh	PfGluPho inh	APOBEC3G confirm	UDG ctr A3G
CC1(C)CC(C(N)=S)CCO1 (stereo not drawn)	-1	1	2	0	0	-3	nt	nt
Cc1ccc2c(c1)-c1c(ssc1=S)C(C)(C)N2C(=O)c1ccco1	16	nt	0	0	42*	55	55*	-4
S=c1[nH]c2cc(Br)cnc2[nH]1	2	-6	-2	1	56*	33	68*	-4
O=[N+]([O-])c1cccc(/C=N/n2c(-c3cccnc3)n[nH]c2=S)c1	1	nt	-6	1	69*	48	74*	3
CCc1noc(C)c1C(=O)Nc1nc(-c2ccccc2)c(C(C)=O)s1	-5	8	-4	-7	-8	-9	nt	nt
C=CCn1c(-c2cccc([N+](=O)[O-])c2)n[nH]c1=S	-1	10	2	-2	43*	19	68*	5
COC(=O)c1sc(NC(=O)CSc2nnnn2C)nc1C	8	nt	2	-1	56*	12	-6	0
CC(Oc1ccc2c3c(c(=O)oc2c1)CCCC3)C(=O)NCCN1CCOCC1 (stereo not drawn)	-3	nt	-2	-4	73*	12	-2	1
COc1ccc(S(=O)(=O)Nc2cccc3ccc(O)cc23)cc1	-5	-7	-11	1	-1	4	nt	nt
Clc1ccccn1	3	nt	7	-5	-9	-16	nt	nt
CC(O)c1nc2ccccc2n1CCCCOc1ccccc1 (stereo not drawn)	1	-10	1	3	6	8	nt	nt
CCOC(=O)C1=C(CSc2nc3c(cc2C#N)CCC3)OC(N)=C(C#N)C1c1ccccc1 (stereo not drawn)	13	nt	8	2	19	42	nt	nt
O=C(O)C1CC(c2ccc(F)cc2)=NO1 (stereo not drawn)	-14	nt	4	23	74*	-2	73*	3
O=C1NC(=O)c2cc(Br)cc3cccc1c23	-3	nt	36	7	10	-12	nt	nt
N#Cc1c(-c2cccnc2)c2c([nH]c1=S)CCCC2	6	3	-1	-1	50*	58	86*	-2
CCOc1ccc(NCc2cccn2-c2nnc(N3CCC(C(=O)NCCCN4CC(C)CC(C)C4)CC3)s2)cc1 (stereo not drawn)	-1	nt	-2	-10	-7	8	nt	nt
COc1ccccc1NC(=O)c1ccc(CSc2ncccn2)cc1	nt	nt	nt	0	-9	nt	nt	nt
O=C(CSc1ccc([N+](=O)[O-])cc1)Nc1cccc(S(=O)(=O)Nc2ccccc2F)c1	16	-12	-7	-3	44*	53	23*	-5
S=c1[nH]nc(-c2ccccn2)n1/N=C/c1ccc(Cl)c(Cl)c1	19	2	6	15	46*	32	45*	-4
O=C(Nc1ccccc1)c1nc[nH]c1C(=O)NCCCNC(=O)c1[nH]cnc1C(=O)Nc1ccccc1	12	42	47	-3	-8	-6	nt	nt
CCOCCCn1c(=NC(=O)c2cccnc2)c(C(=O)OCC)cc2c(=O)n3ccccc3nc21	1	23	34	10	65*	12	58*	0
COc1ccc(N2CC(C(=O)Nc3cccc(OC(C)C)c3)CC2=O)cc1 (stereo not drawn)	0	nt	-5	-1	-5	-12	nt	nt
CCOC(=O)c1ccc(-c2c(C)cc3oc(=O)cc(-c4ccccc4)c3c2C)cc1	2	7	-8	4	84*	18	2	nt
COc1ccc(C)cc1-n1c(SCC(=O)Nc2cc(C)on2)nc2ccccc2c1=O	-1	8	5	2	-5	11	nt	nt
COc1cccc(/C=N/n2c(-c3cc(C)[nH]n3)n[nH]c2=S)c1OC	2	0	-3	-3	43*	11	85*	-4
SMILES	NadD inh	TAG inh	Cardio protect	A3A deaminase	APOBEC3G inh	PfGluPho inh	APOBEC3G confirm	UDG ctr A3G
O=[N+]([O-])c1ccc(N2CCN(C(=S)c3cccc([N+](=O)[O-])c3)CC2)cc1	6	-2	1	1	66*	68*	70*	-2
CSCCC(NC(=O)c1ccccc1Cl)C(=O)OCC(=O)N1CCCC1=O (stereo not drawn)	1	14	-2	0	10	-5	nt	nt
C=CCn1c(OCc2ccccc2)n[nH]c1=S	-4	nt	-7	-3	41*	17	67*	-2
Cc1cc(C(=O)COC(=O)c2cccnc2Cl)c(C)n1C	-1	5	-27	-4	-5	10	nt	nt
CC(C)(C)OC(=O)N1CC(O)CC1C(=O)OCC(=O)c1ccccc1 (stereo not drawn)	-7	-4	2	2	0	-11	nt	nt
Cc1cc(-c2n[nH]c(=S)n2/N=C/c2cccs2)n[nH]1	3	nt	-4	-2	60*	33	92*	-5
COc1cccc(/C=N/n2c(-c3n[nH]c4c3CCC4)n[nH]c2=S)c1OC	2	7	-4	1	62*	27	70*	-3
CCOC(=O)c1sc(=S)n(C)c1NC(=O)c1ccc(OC)cc1	0	3	6	0	53*	52	59*	-6
Cc1cc(C)c(-c2cc(NC(=O)COC(=O)c3ccc(C#N)cc3)n(-c3ccccc3)n2)cc1C	15	nt	-2	-2	-8	3	nt	nt
CC(C)CCn1c(=O)c2ccccc2n2c(=S)[nH]nc12	0	nt	7	-5	46*	12	86*	-4
C=C(C)Cn1c(-c2cccc([N+](=O)[O-])c2)n[nH]c1=S	1	17	-1	-7	44*	16	75*	3
CCc1ccc(NC(=O)CCc2nc3ccccc3[nH]2)cc1	-4	12	-5	-2	-4	8	nt	nt
O=C1NC[C@H](CCCCN2CCN(CCc3ccccc3)C(=O)C2=O)N(Cc2ccccc2)C1=O	6	nt	nt	nt	nt	nt	nt	nt
COc1ccc(N2C(=O)CC(Sc3ncn[nH]3)C2=O)c(OC)c1 (stereo not drawn)	2	nt	-30	-5	46*	-2	+	-2
N#CC(c1nc2ccccc2nc1N1CCCC1)S(=O)(=O)c1cccs1 (stereo not drawn)	8	17	59*	-2	51*	41	5	0
CCOc1ccc2nc(NC(=S)N(C)C)sc2c1	0	-20	-4	-2	47*	57	55*	-1
COc1ccc(OC)c(C2CC(=O)N3CN(c4ccccc4F)CSC3=C2C#N)c1 (stereo not drawn)	4	17	-1	-1	67*	53	21	-3
COCCS(=O)(=O)N(Cc1ccccc1)[C@H](C(=O)OC)C(C)C	4	-16	-3	5	5	4	nt	nt
CCOC(=O)c1cc(C(=O)OCC)c(=O)[nH]c1C	-4	nt	15	-1	-10	0	nt	nt
Cc1cc(OCC(=O)N(C)c2ccccc2)cc2c1C(=O)CC(C)(C)O2	1	-18	-1	2	59*	-5	1	nt
COc1ccc(N2C(=O)CS(=O)C(c3ccccc3)C2=O)cc1 (stereo not drawn)	-4	-9	-1	-4	54*	19	90*	-4
COc1cnc(NS(=O)(=O)c2ccc(N)cc2)nc1	0	12	5	18	50*	-11	20*	-2
